Consider ten compounds from article PMC5540273 (PLoS ONE, 2017).

The structures appear in SMILES notation.

What all share (settings): concentration: 1 μM, replicates: in singlicate; n = 1
Assay [1] concerns SRPK2.
Assay [2] has as its system SRPK3.
The test system of assay [3] is STK16.
The test system of assay [4] is STK33.
In assay [5] the test system is STK35.
Assay [6] relates to STK36.
For assay [7], the system named is STK39.
Assay [8] concerns SYK.
For assay [9], the system named is SgK110.
Assay [10] concerns T1, TAK1.
T1 construct: gene MAP3K7

Assay [11] concerns TAOK1.
For assay [12], the system named is TAOK2.
In assay [13] the test system is TAOK3.
Assay [14] has as its system TBK1.
Assay [15] deals with TEC.
Assay [16] concerns TESK1.
Assay [17] concerns TGFBR1.
Assay [18] relates to TGFBR2.
Assay [19] concerns TIE1.
Assay [20] deals with T2, TIE2.
T2 construct: gene TEK
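Note: KINOMEscan kinase panel screen.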

Consider `O=C(Nc1n[nH]c2nc(-c3ccco3)c(Br)cc12)C1CCN(Cc2ccccc2)C1.O=C(O)[C@H](O)[C@@H](O)C(=O)O` (centres unmarked) [SB-742034], for which the “%Inh” value in [1] was 0%; in assay [2], 0%; in assay [3], 57%; in [4], 23%; in assay [5], 0%; in assay [6], 29%. Moreover, the “%Inh” value in [7] came out at 1%; in assay [8] it was 0%; in assay [9], 37%; in assay [10], 22%; in assay [11] it was 0%; in assay [12] it was 0%. The “%Inh” value in assay [13] was 10%; in assay [14], 18%; in assay [15], 8%; in assay [16], 23%; in [17], 0%; in assay [18], 21%. Moreover, the “%Inh” value in assay [19] amounted to 0%; in assay [20], 17%.

In the case of `Cn1cnc2c(N)ncnc21` [SKF-97623], the “%Inh” value is on record as 10% in assay [1]; 18% in assay [2]; 0% in assay [3]; 0% in assay [4]; 19% in assay [5]; 0% in [6]. Moreover, the “%Inh” value in assay [7] amounted to 2%; in assay [8] it was 0%; in [9] it was 0%; in assay [10], 0%; in assay [11], 0%; in assay [12], 0%. Besides, the “%Inh” value in assay [13] was 0%; in assay [14] it was 0%; in assay [15], 0%; in [16] it was 0%; in assay [17] it was 9%; in [18] it was 2%. Besides, the “%Inh” value in assay [19] and in assay [20] was 0% throughout.

Regarding `Cc1cnc(N)c(/C=C/c2cncc(C(=O)NCCc3ccc(Cl)cc3Cl)c2)c1.Cl` [GSK190937], the “%Inh” value in [1] is 34%; in assay [2], 0%; in assay [3], 1%; in assay [4], 5%; in assay [5] it was 0%; in [6], 28%. Besides, the “%Inh” value is reported as 2% in [7]; 22% in assay [8]; 9% in assay [9]; 0% in [10]; 11% in assay [11]; 0% in [12]. Further, the “%Inh” value is given as 25% in [13]; 12% in assay [14]; 18% in assay [15]; 1% in [16]; 0% in [17]; 0% in [18]. Also, the “%Inh” value was 20% in assay [19] and 0% in assay [20].

As for `COC(=O)C(Cc1ccccc1)NC(=O)NC1CCN(c2ccnc(Nc3ccc(F)cc3)n2)C1` (centres unmarked) [GSK1379714], the “%Inh” value stood at 38% in assay [1]; 0% in assay [2]; 19% in [3]; 8% in [4]; 0% in assay [5]; 31% in [6]. The “%Inh” value in [7] turned out to be 10%; in assay [8], 34%; in assay [9], 0%; in assay [10], 0%; in assay [11], 0%; in assay [12], 0%. For the same compound, the “%Inh” value stood at 0% in assay [13]; 21% in assay [14]; 0% in assay [15]; 16% in assay [16]; 20% in assay [17]; 0% in [18]. For the same compound, the “%Inh” value in assay [19] turned out to be 16%; in assay [20], 0%.

On to `COc1ccc(-c2coc3ccc(-c4nnc(C)o4)cc23)cc1`, for which the “%Inh” value in assay [1] was 0%; in assay [2], 0%; in assay [3], 21%; in [4], 0%; in assay [5], 0%; in [6], 13%. Besides, the “%Inh” value in assay [7] stood at 0%; in [8], 17%; in assay [9], 52%; in assay [10], 0%; in assay [11], 0%; in [12], 0%. Also, the “%Inh” value was 0% in [13]; 30% in assay [14]; 0% in assay [15]; 8% in assay [16]; 3% in [17]; 43% in assay [18]. For the same compound, the entries for the “%Inh” value in assay [19] and in [20] were 0% and 40%, respectively.

`Cc1ccc(-c2nc(Nc3ccncc3)c3ccccc3n2)s1` [GSK189015]: the “%Inh” value in assay [1] is 0%; in assay [2] it was 18%; in [3], 12%; in assay [4], 12%; in assay [5], 18%; in assay [6] it was 0%. Moreover, the “%Inh” value stood at 15% in [7]; 5% in assay [8]; 0% in assay [9]; 0% in [10]; 0% in assay [11]; 0% in assay [12]. In addition, the “%Inh” value in assay [13] was 5%; in assay [14], 7%; in assay [15], 8%; in assay [16], 61%; in [17], 6%; in assay [18], 21%. For the same compound, the “%Inh” value is reported as 19% in assay [19] and 12% in assay [20].

With `O=C(Nc1n[nH]c2cc(-c3ccsc3)ccc12)C1CC1` [SB-732932], the “%Inh” value turned out to be 0% in assay [1]; 75% in assay [2]; 23% in assay [3]; 0% in [4]; 0% in [5]; 2% in [6]. Moreover, the “%Inh” value was 0% in assay [7]; 13% in [8]; 0% in [9]; 7% in assay [10]; 64% in assay [11]; 8% in assay [12]. For the same compound, the “%Inh” value in assay [13] amounted to 26%; in [14], 9%; in assay [15], 32%; in assay [16], 9%; in [17], 0%; in [18], 0%. The “%Inh” value in [19] and in assay [20] was 11% throughout.

For `Cc1ccc(NC(=O)Nc2ccc(Cl)c(C(F)(F)F)c2)cc1-c1ccc(C(=O)Nc2ccncc2)cc1` [GSK1398470], the “%Inh” value was found to be 0% in assay [1]; 23% in [2]; 0% in assay [3]; 6% in assay [4]; 8% in [5]; 37% in [6]. The “%Inh” value in assay [7] is 0%; in [8], 13%; in [9], 0%; in assay [10], 0%; in [11], 0%; in assay [12], 0%. The “%Inh” value stood at 0% in [13]; 17% in [14]; 8% in assay [15]; 23% in assay [16]; 0% in [17]; 7% in assay [18]. The figures for the “%Inh” value in assay [19] and in assay [20] were 6% and 0%, respectively.

On to `O=C1NC(=O)C(c2ccc(Cl)cc2)=C1Nc1cccc(Cl)c1` [SB-317651], for which the “%Inh” value amounted to 3% in assay [1]; 8% in assay [2]; 0% in assay [3]; 0% in assay [4]; 0% in [5]; 2% in assay [6]. The “%Inh” value in assay [7] stood at 17%; in assay [8], 0%; in assay [9], 0%; in [10] it was 34%; in [11] it was 15%; in [12], 2%. The “%Inh” value is 15% in assay [13]; 15% in [14]; 0% in assay [15]; 22% in [16]; 0% in [17]; 8% in assay [18]. The “%Inh” value in assay [19] was determined as 0%; in assay [20] it was 6%.

Take `CNC(=O)c1ccc(C)c(-n2c(C)cc(OCc3ccc(F)cc3F)c(Br)c2=O)c1`: the “%Inh” value in assay [1] is recorded as 0%; in [2] it was 6%; in assay [3], 3%; in assay [4], 0%; in assay [5], 0%; in assay [6] it was 1%. Moreover, the “%Inh” value in assay [7] was 0%; in assay [8], 14%; in [9] it was 0%; in [10] it was 12%; in [11], 0%; in assay [12] it was 0%. Moreover, the “%Inh” value in assay [13] came to 0%; in assay [14], 0%; in assay [15], 1%; in assay [16], 13%; in assay [17], 0%; in assay [18], 0%. Besides, the “%Inh” value in assay [19] is given as 1%; in assay [20], 0%.
